This passage reports Potency and activity change, positive = activation results from PubChem BioAssay (Tox21).

Test [1] can be described thus: qHTS assay to identify small molecule agonists of the constitutive androstane receptor (CAR) signaling pathway - cell viability counter screen (AID 1224836). Note: nearly all actives have a fitted effect of over 45% in size. Note: potency is the fitted concentration of half-maximal effect. A digest of the protocol:
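Cells were seeded and incubated 4 hrs. Compounds were added across 15 concentrations together with PK11195 at 0.75 uM final. Plates were incubated 23 hrs at 37 C. CellTiter-Fluor was added and fluorescence measured.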
On the technique in general: Quantitative high-throughput screening tests each substance at several concentrations.

For test [2], the target named is Nuclear receptor subfamily 1 group I member 3 (Homo sapiens) (UniProt Q14994). Put plainly: qHTS assay to identify small molecule antagonists of the constitutive androstane receptor (CAR) signaling pathway (AID 1224838). Note: nearly all actives have a fitted effect of over 40% in size. Note: potency is the fitted concentration of half-maximal effect. The method, boiled down:
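HepG2 cells stably carrying hCAR and a CYP2B6-2.2kb luciferase reporter, seeded 4 hrs before compound (15 concentrations). Stimulated with 50 nM CITCO for 24 hr at 37 C. ONE-Glo luminescence read after 30 min at room temperature.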

Test [3] has the same target. Kind of test: qHTS assay to identify small molecule agonists of the constitutive androstane receptor (CAR) signaling pathway (AID 1224839). Note: nearly all actives have a fitted effect of over 15% in size. Note: potency is the fitted concentration of half-maximal effect. The method, boiled down:
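Cells were plated and incubated 4 hrs, then dosed with compounds at 15 concentrations. PK11195 was added to 0.75 uM final. After 24 hrs at 37 C, luciferase luminescence was measured.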

Test [4] can be described thus: qHTS assay to identify small molecule antagonists of the estrogen related receptor signaling pathway with the pleiotropic PPARgamma coactivator (PGC) from Tox21 10K library - cell viability counter screen (AID 1224840; active = well fitted cell-killing curve with a large enough effect in the repeat runs, not every such curve was filed as active; note: nearly all actives have a fitted effect of over 40% in size; note: potency is the fitted concentration of half-maximal effect). A digest of the protocol: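 PGC/ERR cells (2,000/well) plated 6 h, then compound-treated for 17.5 h at 37 C. Viability measured by CellTiter-Fluor fluorescence after 30 min at 37 C, multiplexed with the pathway assay.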

Test [5] can be described thus: qHTS assay to identify small molecule agonists of the hypoxia (HIF-1) signaling pathway - cell viability counter screen (AID 1224844; calls by dose curve; note: nearly all actives have a fitted effect of over 50% in size; note: potency is the fitted concentration of half-maximal effect). The method, boiled down:
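HRE-bla ME-180 cells, 2,000/well in 0.5% dialyzed FBS medium, treated 17 h at 37C with compounds. Viability read in the same wells as the bla reporter, by CellTiter-Glo luminescence after 30 min at room temperature.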

Test [6] can be described thus: qHTS assay to identify small molecule agonists of H2AX (AID 1224845; active = well fitted activation curve with a large enough effect in the signal ratio in the repeat runs, not every such curve was filed as active; the % refers to the signal ratio; note: potency is the fitted concentration of half-maximal effect). A digest of the protocol:
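Phospho-H2AX Ser139 measured by HTRF (ex 320 nm; em 665 and 620 nm) after 24 hr antibody incubation. Compounds, 15 concentrations, 0.76% DMSO, were applied to CHO-K1 cells for 3hr at 37C before lysis.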

Test [7] is described as follows: qHTS assay to identify small molecule agonists of H2AX - cell viability counter screen (AID 1224847; calls by dose curve; note: nearly all actives have a fitted effect of over 30% in size; note: potency is the fitted concentration of half-maximal effect). The method, boiled down: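 Cytotoxicity counter screen in wild-type CHO-K1 cells: a 3 hr compound treatment at 37C across 15 concentrations, followed by CellTiter-Glo luminescence to gauge viable cells.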
A short description of test [8]: qHTS RealTime-Glo MT Cell Viability Assay in HepG2 cells - 24 hour (AID 1224867). Note: nearly all actives have a fitted effect of over 50% in size. Note: potency is the fitted concentration of half-maximal effect. The method, boiled down: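 HepG2 suspension premixed with RealTime-Glo reagents is plated at 600 cells per well and left 5 h at 37 C/5% CO2. Compounds in DMSO then go in, and bioluminescence reflecting viable cell number is recorded over 40 h.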
The nature of test [9]: qHTS RealTime-Glo MT Cell Viability Assay in HEK293 cells - 32 hour (AID 1224868). Note: nearly all actives have a fitted effect of over 50% in size. Note: potency is the fitted concentration of half-maximal effect. A digest of the protocol: (§1)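 Reads taken at 0, 8, 16, 24, 32 and 40 h from the same wells. HEK293 cells (600/well) carried RealTime-Glo reagents from seeding, with compound added after a 5 h settle at 37 C.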
Test [10] in a line: A CellTox Green Cytotoxicity Assay to monitor cytotoxicity in HEK293 cells - 0 hour (AID 1224869). Note: nearly all actives have a fitted effect of over 50% in size. A digest of the protocol: (§2)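 HEK293 cells, 600/well, were preincubated 5 hours and then exposed to compounds at 37 C for up to 40 hours. A cell-impermeant cyanine dye staining dead-cell DNA was read by fluorescence at 0, 8, 16, 24, 32 and 40 h time points.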
The nature of test [11]: qHTS RealTime-Glo MT Cell Viability Assay in HepG2 cells - 40 hour (AID 1224870). Note: nearly all actives have a fitted effect of over 50% in size. Note: potency is the fitted concentration of half-maximal effect. A digest of the protocol:
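Real-time viability: cells seeded at 600 per well together with NanoLuc and cell-permeant prosubstrate, compounds added after 5 h incubation. Luminescence tracked at 0, 8, 16, 24, 32 and 40 h of exposure.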

The nature of test [12]: A CellTox Green Cytotoxicity Assay to monitor cytotoxicity in HEK293 cells - 40 hour (AID 1224871). Note: nearly all actives have a fitted effect of over 45% in size. Note: potency is the fitted concentration of half-maximal effect. A digest of the protocol:
as §2

A short description of test [13]: qHTS RealTime-Glo MT Cell Viability Assay in HEK293 cells - 16 hour (AID 1224872). Note: nearly all actives have a fitted effect of over 50% in size. Note: potency is the fitted concentration of half-maximal effect. A digest of the protocol: as §1
Test [14] can be described thus: qHTS assay to identify small molecule antagonists of the constitutive androstane receptor (CAR) signaling pathway - cell viability counter screen (AID 1224837). Note: nearly all actives have a fitted effect of over 45% in size. A digest of the protocol:
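HepG2 cells stably carrying hCAR and CYP2B6-2.2kb reporter, stimulated with 50 nM CITCO and compounds at 15 concentrations for 23 h at 37 C. Viability measured by CellTiter-Fluor fluorescence.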

Test [15] addresses Thyrotropin receptor (Homo sapiens) (UniProt P16473). Put plainly: qHTS assay to identify small molecule agonists of the thyroid stimulating hormone receptor (TSHR) signaling pathway (AID 1224843; calls by dose curve; note: nearly all actives have a fitted effect of over 45% in size). A digest of the protocol: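 Screening of the Tox21 10K collection used HEK293 cells engineered with TSHR at 800 cells per well. After a 30-min room-temperature compound exposure, HTRF cAMP reagents were added and fluorescence recorded 1 h later.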

A short description of test [16]: qHTS assay to identify small molecule agonists of the hypoxia (HIF-1) signaling pathway (AID 1224846; active = well fitted activation curve with a large enough effect in the signal ratio in the repeat runs, not every such curve was filed as active; the % refers to the signal ratio). A digest of the protocol: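 HRE-bla ME-180 beta-lactamase reporter cells in medium with 0.5% dialyzed FBS, pre-incubated 5 h then exposed to compounds 17 h at 37C, 5% CO2; reporter induction read with CCF4-AM FRET substrate.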
Test [17] is described as follows: qHTS assay to identify small molecule antagonists of the estrogen related receptor signaling pathway with the pleiotropic PPARgamma coactivator (PGC) from Tox21 10K library (AID 1224841; call rule not given here). The method, boiled down: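 PGC/ERR cell line, 2,000 cells/well, pre-incubated 6 hours at 37 C, then exposed to compounds for 18 hours at 37 C; luciferase read with One-Glo luminescence after 30 min at room temperature.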

A short description of test [18]: qHTS assay to identify small molecule agonists of the estrogen related receptor signaling pathway with the pleiotropic PPARgamma coactivator (PGC) from Tox21 10K library (AID 1224842). Note: nearly all actives have a fitted effect of over 15% in size. The method, boiled down: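 Luminescence from One-Glo (30 min, room temperature) measured after PGC/ERR cells had 18 h at 37 C with pinned compound (23 nL in DMSO). Cells had been seeded at 2,000 per well and pre-incubated 6 h.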

Test [19] is described as follows: qHTS assay to identify small molecule antagonists of the estrogen related receptor (ERR) signaling pathway from Tox21 library (AID 1224848). Note: nearly all actives have a fitted effect of over 50% in size. A digest of the protocol: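 Antagonist-mode screen of the Tox21 10K library in an NTP-provided ERR reporter cell line; 18 h compound exposure at 37 C, luminescence measured with ONE-Glo.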
The nature of test [20]: qHTS assay to identify small molecule agonists of the estrogen related receptor (ERR) signaling pathway from Tox21 library (AID 1224849; calls by dose curve; note: nearly all actives have a fitted effect of over 15% in size). Particulars: ERR reporter cell line, ONE-Glo luciferase, 18 h; at 92.4 µM (top of the series). A digest of the protocol: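 ERR reporter cells (NTP line) pre-incubated 6 hours at 37 C, then exposed to compounds for 18 hours at 37 C. ONE-Glo luciferase luminescence was read after 30 minutes at room temperature.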

Several values for one entry are separate records, joined by “and”; a condition that tells them apart may be missing. Equal entries are not always repeated. Inconclusive results are not listed. A structure can be active in one record and inactive in another. Activity calls are given as the source filed them. Unless noted, calls come from the whole dose curve; as a rule, active = well fitted curve in the direction sought with a large enough effect in the repeat runs; inconclusive = weak or mixed curves; inactive = no such curve, though single readings can be large; an effect the other way counts as inactive or inconclusive.
% is set by controls: 0 for no effect and ±100 for the full control effect.

Sequence of Nuclear receptor subfamily 1 group I member 3 (Homo sapiens) (Q14994 whole entry, looked up): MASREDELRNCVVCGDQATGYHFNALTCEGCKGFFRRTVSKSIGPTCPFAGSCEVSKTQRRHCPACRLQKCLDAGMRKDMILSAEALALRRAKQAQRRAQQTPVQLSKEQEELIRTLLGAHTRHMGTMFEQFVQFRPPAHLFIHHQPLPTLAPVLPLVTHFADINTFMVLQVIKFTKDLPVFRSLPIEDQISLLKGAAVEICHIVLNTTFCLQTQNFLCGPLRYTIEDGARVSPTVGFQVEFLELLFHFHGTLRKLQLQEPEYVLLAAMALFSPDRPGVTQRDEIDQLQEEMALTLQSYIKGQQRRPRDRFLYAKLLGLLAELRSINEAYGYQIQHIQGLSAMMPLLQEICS
Sequence of Thyrotropin receptor (Homo sapiens) (P16473 whole entry, looked up): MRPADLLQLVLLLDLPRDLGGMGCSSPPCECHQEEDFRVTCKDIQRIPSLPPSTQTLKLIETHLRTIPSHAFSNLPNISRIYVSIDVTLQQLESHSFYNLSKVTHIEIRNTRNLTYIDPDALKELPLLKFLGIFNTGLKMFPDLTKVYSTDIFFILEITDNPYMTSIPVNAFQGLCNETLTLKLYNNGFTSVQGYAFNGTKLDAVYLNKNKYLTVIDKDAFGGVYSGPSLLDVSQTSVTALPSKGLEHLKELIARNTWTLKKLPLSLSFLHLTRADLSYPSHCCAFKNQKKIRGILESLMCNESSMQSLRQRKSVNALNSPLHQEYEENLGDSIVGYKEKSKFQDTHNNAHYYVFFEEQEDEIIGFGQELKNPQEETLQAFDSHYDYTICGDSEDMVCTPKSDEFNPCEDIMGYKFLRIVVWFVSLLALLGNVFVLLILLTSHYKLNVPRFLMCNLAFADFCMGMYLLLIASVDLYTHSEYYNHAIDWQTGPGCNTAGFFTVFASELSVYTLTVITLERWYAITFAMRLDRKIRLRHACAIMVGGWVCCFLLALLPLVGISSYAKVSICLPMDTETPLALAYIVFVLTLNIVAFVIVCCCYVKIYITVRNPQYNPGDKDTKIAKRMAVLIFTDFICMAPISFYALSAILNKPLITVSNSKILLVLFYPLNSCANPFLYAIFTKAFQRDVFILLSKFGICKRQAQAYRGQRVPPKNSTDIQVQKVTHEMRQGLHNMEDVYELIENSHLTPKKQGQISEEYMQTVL

Consider `CCCCCCCCCCCCc1ccccc1O`, for which the Potency entry in test [1] and in [10] was “inactive” in each case. The Potency in test [2] is 30.6 µM (active); in [3], 4.79 µM (active) and 4.33 µM (active); in [4], “inactive and 48.6 µM (active)”; in test [5], 19.5 µM (active); in [6], 55.9 µM (active) and 40.1 µM (active); in [7], 55.9 µM (active) and 40.1 µM (active). The Potency result in [8] is “inactive and 38.9 µM (active)”; in test [9], 48.3 µM (active) and 49 µM (active); in test [11] it was “inactive and 49 µM (active)”; in [12], 43.1 µM (active) and 34.7 µM (active); in test [13] it was 43.1 µM (active) and 43.6 µM (active).
For `O=C1Nc2ccccc2C1(c1ccc(O)cc1)c1ccc(O)cc1`, the Potency result in test [1], in [14], in [4], in [15], in test [6] and in test [16] was “inactive” throughout. Further, the Potency entry in test [7], in test [8], in test [11] and in test [12] was “inactive” each time. Further, the Potency in [9] is 49 µM (active) and inactive.
Consider `Cc1cccc2n[nH]nc12`, for which the Potency result in test [14], in test [2], in test [3], in test [4], in [17] and in test [18] was “inactive” in each case. In addition, the Potency entry in [15], in test [5], in test [6], in test [7], in test [19] and in [8] was “inactive” each time. The Potency entry in [9], in test [10] and in test [12] was “inactive” throughout. For the same compound, in test [20], the activity change, positive = activation was 7.89% (inactive) and -7.83% (inactive).
`NC(=Nc1ccccc1)Nc1ccccc1`: the Potency in [1] was 3.86 µM (active). In addition, the Potency entry in test [4], in [17], in [15], in [5], in [6] and in test [16] was “inactive” each time. Besides, the Potency entry in test [7], in test [19], in test [8], in test [10], in [11] and in test [12] was “inactive” each time. For the same compound, in [13], the Potency result is “inactive”.
For `Cc1cccc([N+](=O)[O-])c1C(=O)O`, the Potency entry in test [14], in test [2], in test [3], in test [4], in test [17] and in test [18] was “inactive” each time. For the same compound, the Potency result in test [15], in test [5], in test [6], in [16], in test [7] and in test [8] was “inactive” each time. In addition, the Potency result in [9], in test [10], in test [11], in test [12] and in [13] was “inactive” each time. In addition, the activity change, positive = activation in test [20] was 4.9% (inactive).
With `C[N+]1([O-])CCOCC1`, the Potency result in test [14], in [2], in test [3], in test [4], in test [17] and in [18] was “inactive” each time. Besides, the Potency entry in test [15], in [5], in test [6], in test [16], in test [7] and in test [8] was “inactive” throughout. The Potency entry in test [9], in test [10], in test [12] and in [13] was “inactive” throughout. Further, the activity change, positive = activation in test [20] was -0.0985% (inactive).
